# Data from PubChem BioAssay AID720641 (ICCB-Longwood Screening Facility, Harvard Medical School, 2013).
# Out of some 170,000 compounds screened, about 900 (0.53%) were called active.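 Rule for the calls: active = relative growth at most 50% at the other temperature and 20+ points below 30 °C, or under 10% at both; inactive = the rest, inconclusive results apart.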 Many of the other results were omitted from the sample, so actives are more common in it than they were.
# Experiment: S. aureus growth inhibition at 42 and 30 °C, primary screen, LtaS inhibitor project, RN4220, two temperatures (AID 720641)
# Conditions: OD600, 20 h, 42 °C, stronger effect = lower value
Compound,relative growth,relative growth (measured here: growth at 30 °C)
Cc1cc(N2CCNCC2)nc(C)n1,91.3% (inactive),82.9%
CN(C)c1ccc(/C=C2/C(=O)C3CCN2CC3)cc1,112% (inactive),95.5%
[C-]#[N+]c1ccc(Cl)cc1C(C)S(=O)(=O)c1ccc(C)cc1 (stereo not given),4.29% (active),7.07%
O=C(Cn1cc(/C=C2/C(=O)NC(=O)N(Cc3ccco3)C2=O)c2ccccc21)NCC1CCCO1 (stereo not given),98.4% (inactive),86.3%
CN1C(=O)C(C(=O)O)C2CC1Oc1ccccc12 (stereo not given),91.5% (inactive),72.8%
